# Data from PubChem BioAssay (NCI).
# Compounds without any hit were thinned out: in the full panel of roughly 79,000, 15% have a hit. Values without a mark were called inactive. Calls of active or inactive are those of the source. Rule as the data show it: active = growth inhibition above about 70%; inactive = the rest.
# Legend:
# [1] = NCI Yeast Anticancer Drug Screen. Data for the mec2-1 strain (AID 157); details: S. cerevisiae mec2-1 strain, active compounds read high
# Procedure, shortened: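 mec2-1 yeast strain, carrying an alteration in DNA damage repair or cell cycle control, was exposed to compounds; growth inhibition was measured relative to vehicle-treated controls.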
# [2] = NCI Yeast Anticancer Drug Screen. Data for the rad14 strain (AID 159);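 also: 0% = growth of vehicle-treated control cultures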; details: S. cerevisiae rad14 strain growth inhibition, active compounds read high
# Procedure, shortened: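 Growth inhibition vs vehicle controls; genetically altered yeast strain (DNA damage repair defect) treated with test compounds.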
# [3] = NCI Yeast Anticancer Drug Screen. Data for the sgs1 mgt1 strain (AID 161);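 also: 0% = growth of cultures given vehicle only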; details: S. cerevisiae sgs1 mgt1 strain, active compounds read high
# Procedure, shortened: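 Yeast cells carrying a defined DNA-repair defect were exposed to test compounds. Growth inhibition was measured relative to vehicle-treated controls.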
# [4] = NCI Yeast Anticancer Drug Screen. Data for the CLN2oe strain (AID 163);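 also: 0% = growth of vehicle-only control cultures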; details: S. cerevisiae CLN2oe strain, active compounds read high
# Procedure, shortened: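 Yeast cells carrying a defined cell-cycle control alteration were exposed to test compounds. Growth inhibition was scored against vehicle-treated control cultures.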
# [5] = NCI Yeast Anticancer Drug Screen. Data for the cln2 rad14 strain (AID 165);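 also: 0% = growth equal to vehicle treated cultures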; details: S. cerevisiae cln2 rad14 strain, active compounds read high
# Procedure, shortened: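 Yeast carrying cln2 and rad14 alterations (cell cycle control and DNA damage repair) were exposed to compounds. Growth inhibition was measured against vehicle-treated controls.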
# [6] = NCI Yeast Anticancer Drug Screen. Data for the bub3 strain (AID 167); details: S. cerevisiae bub3 mutant strain, active compounds read high
# Procedure, shortened: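 Readout: yeast growth inhibition, expressed relative to vehicle-only wells. The test organism is a mutant strain from a panel with lesions in DNA repair or checkpoint genes.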
# [7] = NCI Yeast Anticancer Drug Screen. Data for the wt2 strain (AID 169);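 also: 0% = growth of vehicle-treated yeast cultures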; details: S. cerevisiae wt2 strain growth inhibition, active compounds read high
# Procedure, shortened: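 Yeast cells were exposed to test compounds, and growth inhibition was measured relative to vehicle-treated controls.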
# [8] = NCI Yeast Anticancer Drug Screen. Data for the mlh1 strain (AID 171);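 also: 0% = growth of vehicle-treated control cultures of the same strain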; details: S. cerevisiae mlh1 strain growth inhibition, active compounds read high
# Procedure, shortened: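 Yeast carrying a defined genetic alteration in DNA damage repair or cell cycle control were exposed to test compounds. Growth inhibition was measured relative to vehicle-treated controls.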
# [9] = NCI Yeast Anticancer Drug Screen. Data for the sgs1 strain (AID 173);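 also: 0% = growth of vehicle-only control cultures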; details: S. cerevisiae sgs1 mutant, active compounds read high
# Procedure, shortened: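 Yeast mutant strains carrying defined defects in DNA damage repair or cell cycle control were exposed to test compounds. Growth inhibition was scored against vehicle-treated controls.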
# [10] = NCI Yeast Anticancer Drug Screen. Data for the mlh1 rad18 strain (AID 175); details: S. cerevisiae mlh1 rad18 strain growth inhibition, active compounds read high
# Procedure, shortened: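 Growth inhibition of the yeast strain was measured after compound exposure and expressed relative to vehicle-treated controls. The strain carries defined defects in DNA damage repair.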
# [11] = NCI Yeast Anticancer Drug Screen. Data for the rad18 strain (AID 177); details: S. cerevisiae rad18 mutant growth inhibition, active compounds read high
# Procedure, shortened: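 Yeast carrying a defined DNA damage repair alteration were exposed to compounds. Growth inhibition was expressed relative to vehicle-treated controls.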
# [12] = NCI Yeast Anticancer Drug Screen. Data for the rad52 strain (AID 147);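 also: 0% = growth of vehicle-treated control cultures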; details: S. cerevisiae rad52 mutant growth inhibition, active compounds read high
# Procedure, shortened: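 Yeast strain carrying a DNA damage repair alteration was exposed to test compounds. Growth inhibition was measured relative to vehicle-treated controls.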
# [13] = NCI Yeast Anticancer Drug Screen. Data for the wt1 strain (AID 149);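 also: 0% = growth of vehicle-treated wt1 cultures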; details: S. cerevisiae wt1 strain (SPY 50644) growth inhibition, active compounds read high
# Procedure, shortened: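 Growth inhibition read against vehicle controls after compound exposure of the wt1 yeast strain.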
# [14] = NCI Yeast Anticancer Drug Screen. Data for the rad50EPP+ strain (AID 151);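 also: 0% = growth of vehicle-treated control cultures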; details: S. cerevisiae rad50 mutant strain, active compounds read high
# Procedure, shortened: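 Yeast strain carrying rad50 alteration (rad50EPP+) exposed to compounds; growth inhibition measured relative to vehicle-treated controls.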
# [15] = NCI Yeast Anticancer Drug Screen. Data for the mgt1 strain (AID 153); details: S. cerevisiae mgt1 mutant growth inhibition, active compounds read high
# Procedure, shortened: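 Yeast mgt1 strain (DNA repair/cell-cycle alteration panel) exposed to compounds; growth inhibition measured relative to vehicle-treated controls.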
# [16] = NCI Yeast Anticancer Drug Screen. Data for the rad50 strain (AID 155);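 also: 0% = growth of vehicle-only cultures of the same strain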; details: S. cerevisiae rad50 strain growth inhibition, active compounds read high
# Procedure, shortened: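 Readout: growth inhibition relative to vehicle-treated cultures. Compound exposure was carried out in a genetically defined yeast strain deficient in DNA damage repair.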
# [17] = at 5.0 µM (retest, dose inferred, filed as 0.5)
# [18] = at 50.0 µM (retest, dose inferred, filed as 5.0)
structure (smiles),measurement,setting,value
Nc1cc(Cl)ccc1Nc1ccccc1,growth inhibition,[1]; [17],65%
same,growth inhibition,[1]; at 11.0 µM,-49%
same,growth inhibition,[1]; at 33.0 µM,-33%
same,growth inhibition,[1]; [18],99% (active)
same,growth inhibition,[1]; at 50.0 µM,79.8% (active)
same,growth inhibition,[1]; at 100.0 µM,92% (active)
same,growth inhibition,[2]; at 1.2 µM,-7%
same,growth inhibition,[2]; at 3.7 µM,-13%
same,growth inhibition,[2]; at 11.0 µM,-14%
same,growth inhibition,[2]; at 33.0 µM,1%
same,growth inhibition,[2]; at 100.0 µM,87% (active)
same,growth inhibition,[3]; [17],9%
same,growth inhibition,[3]; [18],91% (active)
same,growth inhibition,[3]; at 50.0 µM,83.5% (active)
same,growth inhibition,[4]; at 1.2 µM,5%
same,growth inhibition,[4]; at 3.7 µM,3%
same,growth inhibition,[4]; at 11.0 µM,-1%
same,growth inhibition,[4]; at 33.0 µM,3%
same,growth inhibition,[4]; at 100.0 µM,84% (active)
same,growth inhibition,[5]; [17],24%
same,growth inhibition,[5]; [18],95% (active)
same,growth inhibition,[5]; at 50.0 µM,61.1%
same,growth inhibition,[6]; at 1.2 µM,-21%
same,growth inhibition,[6]; at 3.7 µM,-16%
same,growth inhibition,[6]; [17],20%
same,growth inhibition,[6]; at 11.0 µM,-24%
same,growth inhibition,[6]; at 33.0 µM,-8%
same,growth inhibition,[6]; [18],92% (active)
same,growth inhibition,[6]; at 50.0 µM,84% (active)
same,growth inhibition,[6]; at 100.0 µM,93% (active)
same,growth inhibition,[7]; at 1.2 µM,-15%
same,growth inhibition,[7]; at 3.7 µM,-15%
same,growth inhibition,[7]; at 11.0 µM,-22%
same,growth inhibition,[7]; at 33.0 µM,5%
same,growth inhibition,[7]; at 100.0 µM,95% (active)
same,growth inhibition,[8]; at 1.2 µM,-85%
same,growth inhibition,[8]; at 3.7 µM,-70%
same,growth inhibition,[8]; at 11.0 µM,-31%
same,growth inhibition,[8]; at 33.0 µM,-25%
same,growth inhibition,[8]; at 100.0 µM,79% (active)
same,growth inhibition,[9]; at 1.2 µM,-53%
same,growth inhibition,[9]; at 3.7 µM,-36%
same,growth inhibition,[9]; at 11.0 µM,-35%
same,growth inhibition,[9]; at 33.0 µM,4%
same,growth inhibition,[9]; at 100.0 µM,89% (active)
same,growth inhibition,[10]; [17],62%
same,growth inhibition,[10]; [18],99% (active)
same,growth inhibition,[10]; at 50.0 µM,84% (active)
same,growth inhibition,[11]; at 1.2 µM,-15%
same,growth inhibition,[11]; at 3.7 µM,-39%
same,growth inhibition,[11]; at 11.0 µM,-24%
same,growth inhibition,[11]; at 33.0 µM,-15%
same,growth inhibition,[11]; at 100.0 µM,85% (active)
O=C1Nc2ccc(Br)cc2C1=Nc1cccnc1,growth inhibition,[12]; at 1.2 µM,-23%
same,growth inhibition,[12]; at 3.7 µM,-36%
same,growth inhibition,[12]; at 11.0 µM,-40%
same,growth inhibition,[12]; at 33.0 µM,-32%
same,growth inhibition,[12]; at 100.0 µM,-40%
same,growth inhibition,[13]; at 1.2 µM,-25%
same,growth inhibition,[13]; at 3.7 µM,-20%
same,growth inhibition,[13]; at 11.0 µM,-17%
same,growth inhibition,[13]; at 33.0 µM,-8%
same,growth inhibition,[13]; at 100.0 µM,-24%
same,growth inhibition,[14]; at 1.2 µM,3%
same,growth inhibition,[14]; at 3.7 µM,-9%
same,growth inhibition,[14]; at 11.0 µM,-8%
same,growth inhibition,[14]; at 33.0 µM,-3%
same,growth inhibition,[14]; at 100.0 µM,16%
same,growth inhibition,[15]; at 1.2 µM,-33%
same,growth inhibition,[15]; at 3.7 µM,-27%
same,growth inhibition,[15]; at 11.0 µM,-36%
same,growth inhibition,[15]; at 33.0 µM,-19%
same,growth inhibition,[15]; at 100.0 µM,-14%
same,growth inhibition,[16]; at 1.2 µM,-41%
same,growth inhibition,[16]; at 3.7 µM,-42%
same,growth inhibition,[16]; [17],52%
same,growth inhibition,[16]; at 11.0 µM,-36%
same,growth inhibition,[16]; at 33.0 µM,-25%
same,growth inhibition,[16]; [18],49%
same,growth inhibition,[16]; at 50.0 µM,31.9%
same,growth inhibition,[16]; at 100.0 µM,-13%
same,growth inhibition,[1]; at 1.2 µM,-54%
same,growth inhibition,[1]; at 3.7 µM,-51%
same,growth inhibition,[1]; [17],47%
same,growth inhibition,[1]; at 11.0 µM,-41%
same,growth inhibition,[1]; at 33.0 µM,-31%
same,growth inhibition,[1]; [18],53%
same,growth inhibition,[1]; at 50.0 µM,39.2%
same,growth inhibition,[1]; at 100.0 µM,-12%
same,growth inhibition,[2]; at 1.2 µM,-55%
same,growth inhibition,[2]; at 3.7 µM,-61%
same,growth inhibition,[2]; at 11.0 µM,-60%
same,growth inhibition,[2]; at 33.0 µM,-48%
same,growth inhibition,[2]; at 100.0 µM,-47%
same,growth inhibition,[3]; [17],-3%
same,growth inhibition,[3]; [18],32%
same,growth inhibition,[3]; at 50.0 µM,37.5%
same,growth inhibition,[4]; at 1.2 µM,-5%
same,growth inhibition,[4]; at 3.7 µM,3%
same,growth inhibition,[4]; at 11.0 µM,-18%
same,growth inhibition,[4]; at 33.0 µM,-8%
same,growth inhibition,[4]; at 100.0 µM,1%
same,growth inhibition,[5]; [17],32%
same,growth inhibition,[5]; [18],27%
same,growth inhibition,[5]; at 50.0 µM,10.4%
same,growth inhibition,[6]; at 1.2 µM,-53%
same,growth inhibition,[6]; at 3.7 µM,-47%
same,growth inhibition,[6]; [17],33%
same,growth inhibition,[6]; at 11.0 µM,-38%
same,growth inhibition,[6]; at 33.0 µM,10%
same,growth inhibition,[6]; [18],94% (active)
same,growth inhibition,[6]; at 50.0 µM,86.6% (active)
same,growth inhibition,[6]; at 100.0 µM,82% (active)
same,growth inhibition,[7]; at 1.2 µM,-21%
same,growth inhibition,[7]; at 3.7 µM,-24%
same,growth inhibition,[7]; at 11.0 µM,-20%
same,growth inhibition,[7]; at 33.0 µM,-30%
same,growth inhibition,[7]; at 100.0 µM,-27%
same,growth inhibition,[8]; at 1.2 µM,-25%
same,growth inhibition,[8]; at 3.7 µM,-15%
same,growth inhibition,[8]; at 11.0 µM,-42%
same,growth inhibition,[8]; at 33.0 µM,-39%
same,growth inhibition,[8]; at 100.0 µM,-31%
same,growth inhibition,[9]; at 1.2 µM,-32%
same,growth inhibition,[9]; at 3.7 µM,-41%
same,growth inhibition,[9]; at 11.0 µM,-21%
same,growth inhibition,[9]; at 33.0 µM,-29%
same,growth inhibition,[9]; at 100.0 µM,-18%
same,growth inhibition,[10]; [17],31%
same,growth inhibition,[10]; [18],46%
same,growth inhibition,[10]; at 50.0 µM,35.4%
same,growth inhibition,[11]; at 1.2 µM,-28%
same,growth inhibition,[11]; at 3.7 µM,-39%
same,growth inhibition,[11]; at 11.0 µM,-32%
same,growth inhibition,[11]; at 33.0 µM,-36%
same,growth inhibition,[11]; at 100.0 µM,-26%
